Test in all cases: peptide microarray binding signal (635 nm), min-max normalized on array (fraction of array maximum); higher = stronger binding
Holding throughout (details): peptide region: H3 112-124

Assay [1] deals with T1, HaloTag-ATRX ADD domain (163-292).
T1 chain: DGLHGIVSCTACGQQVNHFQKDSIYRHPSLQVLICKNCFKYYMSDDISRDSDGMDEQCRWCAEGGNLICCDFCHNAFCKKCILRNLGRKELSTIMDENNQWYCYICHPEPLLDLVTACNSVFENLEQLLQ
Summed up:
(§1)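 Binding signal is the mean intensity of triplicate spots, min-max scaled within each library. Histone 13-mer peptide–cellulose conjugates were spotted in triplicate on nitrocellulose with a Cy3 tracer and blocked overnight at 4°C. Probing lasted 1 h at 4°C, either with biotin-labelled HaloTag reader fusions (10 nM to 1 μM) and streptavidin-Alexa Fluor 647 or with rabbit histone antibodies (1:10,000 to 1:2,000) and anti-rabbit Alexa 647. An Axon GenePix 4000B read signal at 635 nm and misprints at 532 nm.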

In assay [2] the target is HaloTag-ING2 PHD (mouse Ing2 200-280). A digest of the protocol:
as §1

Assay [3] has as its target anti-H3K4me3 antibody ab8580. Summed up: as §1
Assay [4] deals with anti-H3K9me3 antibody ab8898. Summed up: as §1
[5] abbreviates: peptide modifications: H3K122ac, binder concentration: 1:2,000 dilution.
The mark [6] stands for this setting: peptide modifications: H3K122ac, binder concentration: 1:10,000 dilution.
Where [7] appears, read: peptide modifications: H3K115me3 H3K122me1, binder concentration: 1:2,000 dilution.
[8] abbreviates: peptide modifications: H3K115me3 H3K122me1, binder concentration: 1:10,000 dilution.
The mark [9] stands for this setting: peptide modifications: H3K122me3, binder concentration: 1:2,000 dilution.
The mark [10] stands for this setting: peptide modifications: H3K122me3, binder concentration: 1:10,000 dilution.
Setting [11] is: peptide modifications: H3K115me3, binder concentration: 1:2,000 dilution.
Where [12] appears, read: peptide modifications: H3K115me3, binder concentration: 1:10,000 dilution.
Setting [13] is: peptide modifications: H3K122me1, binder concentration: 1:2,000 dilution.
Setting [14] is: peptide modifications: H3K122me1, binder concentration: 1:10,000 dilution.

± gives the standard deviation.

Consider IHAKRVTIMPKDI [H3 112-124 I H A K R V T I M P Kac D I], for which the “peptide microarray binding signal” value came out at 0.002508 ± 1.9e-05 in assay [1] (peptide modifications: H3K122ac, binder concentration: 50 nM); 0.00729 ± 0.0012 in assay [1] (peptide modifications: H3K122ac, binder concentration: 500 nM); 0.00328 ± 0.00025 in assay [2] (peptide modifications: H3K122ac, binder concentration: 10 nM); 0.00475 ± 0.0007 in assay [2] (peptide modifications: H3K122ac, binder concentration: 100 nM); 0.00113 ± 0.00025 in assay [3] (setting [5]); 0.00137 ± 0.00013 in assay [3] (setting [6]). Besides, the “peptide microarray binding signal” value in assay [4] (setting [5]) turned out to be 0.000483 ± 2.4e-05; in assay [4] (setting [6]), 0.000692 ± 7.3e-06.

On to IHAKRVTIMPKDI [H3 112-124 I H A Kme3 R V T I M P Kme D I], for which the “peptide microarray binding signal” value was 0.006489 ± 2.2e-05 in assay [1] (peptide modifications: H3K115me3 H3K122me1, binder concentration: 50 nM); 0.0138 ± 0.00023 in assay [1] (peptide modifications: H3K115me3 H3K122me1, binder concentration: 500 nM); 0.0505 ± 0.0051 in assay [2] (peptide modifications: H3K115me3 H3K122me1, binder concentration: 10 nM); 0.0785 ± 0.0067 in assay [2] (peptide modifications: H3K115me3 H3K122me1, binder concentration: 100 nM); 0.0317 ± 0.0091 in assay [3] (setting [7]); 0.0326 ± 0.0097 in assay [3] (setting [8]). The results for the “peptide microarray binding signal” value in assay [4] (setting [7]) and in assay [4] (setting [8]) were 0.0313 ± 0.0018 and 0.0119 ± 0.00075, respectively.

Consider IHAKRVTIMPKDI [H3 112-124 I H A K R V T I M P Kme3 D I], for which the “peptide microarray binding signal” value in assay [1] (peptide modifications: H3K122me3, binder concentration: 50 nM) is 0.00423 ± 4.3e-05; in assay [1] (peptide modifications: H3K122me3, binder concentration: 500 nM), 0.0122 ± 0.00089; in assay [2] (peptide modifications: H3K122me3, binder concentration: 10 nM), 0.00489 ± 0.00015; in assay [2] (peptide modifications: H3K122me3, binder concentration: 100 nM), 0.0106 ± 0.00081; in assay [3] (setting [9]), 0.000868 ± 3.3e-05; in assay [3] (setting [10]), 0.00126 ± 7.5e-05. Also, the “peptide microarray binding signal” value in assay [4] (setting [9]) was 0.0125 ± 0.002; in assay [4] (setting [10]), 0.00381 ± 0.00041.

For IHAKRVTIMPKDI [H3 112-124 I H A Kme3 R V T I M P K D I], the “peptide microarray binding signal” value amounted to 0.00549 ± 0.00022 in assay [1] (peptide modifications: H3K115me3, binder concentration: 50 nM); 0.0171 ± 0.00049 in assay [1] (peptide modifications: H3K115me3, binder concentration: 500 nM); 0.026 ± 0.0073 in assay [2] (peptide modifications: H3K115me3, binder concentration: 10 nM); 0.00872 ± 0.00066 in assay [2] (peptide modifications: H3K115me3, binder concentration: 100 nM); 0.0334 ± 0.0055 in assay [3] (setting [11]); 0.0596 ± 0.027 in assay [3] (setting [12]). Further, the “peptide microarray binding signal” value in assay [4] (setting [11]) was determined as 0.0319 ± 0.041; in assay [4] (setting [12]), 0.0536 ± 0.0037.

Take IHAKRVTIMPKDI [H3 112-124 I H A K R V T I M P Kme D I]: the “peptide microarray binding signal” value in assay [1] (peptide modifications: H3K122me1, binder concentration: 50 nM) is 0.00429 ± 0.00037; in assay [1] (peptide modifications: H3K122me1, binder concentration: 500 nM), 0.0122 ± 0.0011; in assay [2] (peptide modifications: H3K122me1, binder concentration: 10 nM), 0.0077 ± 0.0008; in assay [2] (peptide modifications: H3K122me1, binder concentration: 100 nM), 0.00602 ± 0.00041; in assay [3] (setting [13]), 0.00168 ± 0.00019; in assay [3] (setting [14]), 0.00348 ± 0.0013. Moreover, the “peptide microarray binding signal” value in assay [4] (setting [13]) came out at 0.00251 ± 0.00011; in assay [4] (setting [14]), 0.00144 ± 5.1e-05.

These data come from the supplement of paper PMC4022240.
